Screening data (PubChem)
Most compounds without a hit are left out; they make up all but 21% or so of the library.
Pf growth 48h: P. falciparum growth inhibition at 48 hours (one generation); Potency, µM (highest dose often 28.7 µM), inactives show top-dose activity change, negative = inhibition, usual class: inhibitors; P. falciparum luciferase growth in erythrocytes, 48 h; actives 5.9% (n = 310,000); further: potency means the concentration at half of the fitted maximal effect; on the % scale 0 is the no-effect control and ±100 the full control effect
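Luciferase-expressing parasites in RBCs, 2% Hct / 0.1% parasitemia final; RPMI 1640 + 0.5% Albumax; 37 C, 5% CO2, one generation; luminescence read-out, lower signal = inhibition.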
Cycloheximide cs: counter-screen for Shiga toxin inhibitors: cycloheximide protein synthesis inhibition. max response, %. actives 12% (n = 300,000). cell reporter, cycloheximide protein synthesis inhibition counterscreen; in the data active means max response mostly above about 13%, no sharp cut-off; inactive means mostly below about 14%; further: read at 38.3 µM for the half of the compounds with a filed dose; 0% is about no effect
NS1 inh: blocks influenza NS1 protein function; Potency, µM (highest dose often 46.1 µM), for the others: at the highest dose activity, positive = more growth; actives 0.4% (n = 270,000); calls by dose curve; further: potency means the concentration at half of the fitted maximal effect; actives are rising curves; nearly all actives have a fitted effect of over 50% in size
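Recovery from NS1-induced slow growth read by OD600 in budding yeast switched to galactose assay medium (pH 6.0, -URA) at 1:100 dilution. Compound 23 nl per well; the matching strain lacking NS1 serves as control.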
FBPA Giardia inh: Giardia lamblia aldolase inhibition | A8B2U2 | AID 2451 | actives 0.71% (n = 290,000) | purified Giardia FBPA | Potency, µM (series often up to 59.6 µM), for inactives: top-dose activity, negative = inhibition, usual class: inhibitors; further: potency means the concentration at half of the fitted maximal effect; on the % scale 0 is the no-effect control and ±100 the full control effect; nearly all actives have a fitted effect of over 55% in size
Target sequence (A8B2U2 whole entry, looked up): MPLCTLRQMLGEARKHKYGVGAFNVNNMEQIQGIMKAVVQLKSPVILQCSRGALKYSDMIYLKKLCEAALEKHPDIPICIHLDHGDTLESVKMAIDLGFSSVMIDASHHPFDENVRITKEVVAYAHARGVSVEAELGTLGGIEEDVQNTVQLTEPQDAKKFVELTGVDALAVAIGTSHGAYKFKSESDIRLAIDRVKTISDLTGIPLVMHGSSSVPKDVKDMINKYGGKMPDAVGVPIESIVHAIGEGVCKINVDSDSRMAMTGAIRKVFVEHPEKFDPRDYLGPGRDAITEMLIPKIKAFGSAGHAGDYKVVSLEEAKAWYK
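Giardia FBPA (40 nM reagent) was preincubated 10 min at RT with compound (up to 57.5 uM final), then substrate plus GAPDH/TPI/NAD/arsenate coupling system with diaphorase/resazurin was added; resorufin fluorescence (525/598 nm) was read after 20 min.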
Pf growth 96h: P. falciparum growth inhibition at 96 hour, primary screen for plastid delayed-death inhibitors; Potency, µM (top dose mostly 28.7 µM), without a hit: top-dose activity change, negative = inhibition, actives largely listed as inhibitors; P. falciparum luciferase reporter growth, 96 h; actives 6.9% (n = 320,000); further: potency means the concentration at half of the fitted maximal effect; on the % scale 0 is the no-effect control and ±100 the full control effect
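Plates of compound plus infected erythrocytes (2% hematocrit, 0.05% parasitemia final) incubate 96 hours, 37 C, 5% CO2. Detection reagent added; reduced luminescence from the parasites' luciferase reporter flags inhibition.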
Shiga toxin inh: inhibitors of Shiga toxin in Vero cells | Vero cells, Shiga toxin protein synthesis inhibition reporter | actives 9.2% (n = 290,000) | inhibition, % at 38.7 µM | AID 2315; in the data active means inhibition mostly above about 28%, no sharp cut-off; inactive means mostly below about 43%; further: 0% is about no effect
Numbers without * were called inactive; ? = inconclusive; . = not tested or not shown. Unless noted, the call rests on the fitted dose curve; in most records, active means well fitted curve in the direction sought with a large enough effect; inconclusive means small, poorly fitted or top-dose-only effect, or another doubt; inactive means no such curve, though single readings can be large; an effect the other way counts as inactive or inconclusive.

SMILES | Pf growth 48h | Cycloheximide cs | NS1 inh | FBPA Giardia inh | Pf growth 96h | Shiga toxin inh
COc1ccc(C2C(C(=O)NC(C)C)c3ccccc3C(=O)N2C)cc1OC (stereo not given) | -0.6% | -4.6 | 2.2% | 1.0% | 1.04µM* | -20.7
CN(C)N1C(N)=C(C#N)C(c2cccc([N+](=O)[O-])c2)C2=C1CC(C)(C)CC2=O (stereo not given) | ? | -10.1 | 5.1% | -5.6% | 15.5% | 9.1
CCOC(=O)c1c(N)c(C#N)cn1-c1ccccc1 | 8.6% | 2.2 | 5.0% | -15.2% | . | -4.2
O=C(COC(=O)CCC(=O)c1cccs1)NC(=O)c1ccc(OC(F)F)cc1 | -3.9% | -1.6 | . | 1.5% | 61.7% | -9.4
Cc1noc(/C=C/N(C)C)c1S(=O)(=O)N1CCC(C(=O)NC(C)(C)C)CC1 | -16.2% | 4.6 | 25.8% | . | ? | -2.0
CCc1ccccc1NC(=O)N[C@@H](C)C(=O)OC | 14.1% | -1.7 | -3.6% | 7.2% | 2.6% | 1.0
CC(=O)c1cccc(NC(=S)NC(=O)Cc2ccc(Cl)cc2)c1 | 6.5% | -1.2 | 6.7% | -27.1% | ? | -11.3
COCCCNC(=O)Nc1ccc(Br)cc1Cl | 47.8% | 37.2* | -2.9% | 1.2% | ? | 49.1*
NC(=O)c1ccccc1OCC(=O)N1CCCc2ccccc21 | 10.4% | 25.6* | 7.9% | 25.3% | 9.1% | 74.3*
Cc1ccc(S(=O)(=O)NCC(=O)OCC(=O)N2CCN(C(=O)c3ccco3)CC2)cc1C | 29.6% | . | . | . | 11.8% | .
COc1ccccc1C(=O)c1cc2ccc(O)cc2oc1=O | -3.7% | 20.4 | -4.1% | 1.3% | -13.7% | -11.3
COc1ccc(-c2nc(Cn3c(SCc4cccc(F)c4)nc4ccncc43)c(C)o2)cc1OC | 11.7µM* | 11.6* | -80.2% | 9.1% | -13.3% | 8.4
Cc1cccc(-n2ncc3c(=O)[nH]c(SCC(=O)NCCC4=CCCCC4)nc32)c1 | -27.3% | . | . | . | ? | .
CCCCNCC(O)(c1ccc(Cl)cc1)c1ccc(Cl)cc1 | 13.1µM* | 28.8 | . | 3.8% | 2.33µM* | 28.8
CN(Cc1ccccc1)S(=O)(=O)c1ccc(N2CCOCC2)nc1 | 8.1% | -3.7 | -6.1% | -5.0% | 23.8% | -4.2
Cc1ccc2oc(C(=O)N3CCN(Cc4nccn4C)CC3)c(C)c2c1 | -11.7% | 10.3 | -1.5% | . | -0.5% | 9.4
CC1CCCCN1C(=O)c1cc(-c2ccc3c(c2)OCO3)on1 (stereo not given) | 212.6% | 36.1* | -2.2% | 6.0% | ? | 88.9*
OCCN1CN=C(Nc2nc3ccccc3o2)NC1 | 46.4% | -1.3 | ? | 5.7% | -33.2% | -4.0
COc1ccc(OC)c(S(=O)(=O)N2CCC(NC(=O)c3ccccc3)CC2)c1 | ? | -4.6 | 1.6% | -3.2% | ? | -10.5
Cc1ccc2cc(C(c3nnnn3C(C)(C)C)N3CCCCCC3)c(=O)[nH]c2c1 (stereo not given) | ? | -2.7 | 11.0% | -11.9% | ? | 6.3
O=C(NCC1CCCCC1)c1ccc(=O)[nH]c1 | ? | -2.5 | 2.8% | 5.3% | -15.2% | 15.5
NC(=O)C1=C[C@H](c2ccc(Br)cc2)C[C@H](OCc2ccc(CO)cc2)O1 | 0.8% | 24.8* | 1.3% | -28.9% | 20.4% | 56.4*
Cc1sc2nc(SCCN(C)C)n(-c3ccccc3)c(=O)c2c1-c1ccc(F)cc1 | 10.4µM* | 13.1 | 17.5% | 10.9% | ? | -7.5
CCN(CC)c1ccc(/C=N/N=C(c2ccccc2)c2ccccc2)c(O)c1 | ? | -1.8 | 9.0% | -10.6% | ? | 18.1
Cc1ccc(-c2onc3ccc(Br)cc23)cc1 | 2.3% | 10.8 | 0.5% | -3.5% | 20.1% | -3.8
COC(=O)c1ccc(NC(=O)CCN2CCOCC2)cc1 | ? | -0.9 | 7.9% | 0.8% | 30.1% | -15.1
COc1cc([N+](=O)[O-])ccc1NC(=O)Nc1cnccn1 | 30.0% | -2.8 | 6.6% | 0.9% | -3.8% | 2.0
